Measurements taken from PubChem BioAssay AID1159580 (chemical genetic matrix, 2015).
Values joined by “and” are separate entries in the source; they are usually repeats but may differ in a detail not shown here. Equal entries are not always repeated. Among all 5,500 compounds or so, about 2,000 (36%) were called active. Roughly 18% stayed inconclusive and do not appear here. Rule as the data show it: active = normalized growth mostly below about 0.91 (no sharp cut-off); inconclusive = no clear call, values can overlap the other calls; inactive = mostly above about 0.92. The list shows a part of the results.

Assay: chemical genetic growth profiling, strain panel (AID 1159580);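 also: tested at 20 µM; growth read once vehicle control cultures reached saturation at 30 °C; 1 = growth at the plate median or of vehicle wells; lower values mean less growth of the strain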
Settings: S. cerevisiae deletion strains, growth OD

Measured: normalized growth

Cc1[nH]ccc2c1[nH]c1cc(=O)ccc12
inactive: locus YAL013W, strain DEP1, active compounds read low 1.02 | locus YAL021C, strain ccr4, active compounds read low 0.989 | locus YAL026C, strain drs2, active compounds read low 1.01 | locus YAL030W, strain snc1, active compounds read low 0.995 | locus YBL061C, strain skt5, active compounds read low 0.993 | locus YBR009C, strain hhf1, active compounds read low 1.01 | locus YBR021W, strain FUR4, active compounds read low 1.03 | locus YBR023C, strain chs3, active compounds read low 1 | locus YBR171W, strain sec66, active compounds read low 0.999 | locus YBR229C, strain ROT2, active compounds read low 1.01 | locus YBR231C, strain swc5, active compounds read low 0.975 | locus YBR279W, strain paf1, active compounds read low 1.01 | locus YCL011C, strain gbp2, active compounds read low 1 | locus YCL016C, strain dcc1, active compounds read low 1 | locus YCL029C, strain bik1, active compounds read low 0.986 | locus YCL061C, strain MRC1, active compounds read low 1 | locus YCL069W, strain vba3, active compounds read low 0.995 | locus YCR088W, strain abp1, active compounds read low 0.998 | locus YDL005C, strain med2, active compounds read low 0.996 | locus YDL035C, strain GPR1, active compounds read low 1.03 | locus YDL040C, strain nat1, active compounds read low 0.993 | locus YDL074C, strain BRE1, active compounds read low 1.04 | locus YDL101C, strain DUN1, active compounds read low 1.01 | locus YDL185W, strain tfp1, active compounds read low 0.996 | locus YDL192W, strain arf1, active compounds read low 0.991 | locus YDR001C, strain nth1, active compounds read low 1.01 | locus YDR069C, strain doa4, active compounds read low 1.01 | locus YDR101C, strain arx1, active compounds read low 0.985 | locus YDR137W, strain rgp1, active compounds read low 1 | locus YDR150W, strain NUM1, active compounds read low 1 | locus YDR159W, strain sac3, active compounds read low 0.978 | locus YDR162C, strain NBP2, active compounds read low 1.03 | locus YDR195W, strain ref2 0.996 | locus YDR297W, strain sur2, active compounds read low 1 | locus YDR318W, strain mcm21, active compounds read low 0.993 | locus YDR334W, strain swr1, active compounds read low 1 | locus YDR335W, strain msn5, active compounds read low 0.995 | locus YDR388W, active compounds read low 0.988 | locus YDR392W, strain spt3, active compounds read low 0.96 | locus YDR502C, strain sam2, active compounds read low 0.992 | locus YEL003W, strain gim4, active compounds read low 0.997 | locus YEL037C, strain rad23, active compounds read low 0.993 | locus YEL061C, strain CIN8 (second series), active compounds read low 0.989 | locus YEL061C, strain CIN8, active compounds read low 1.01 | locus YER015W, strain faa2, active compounds read low 1 | locus YER016W, strain bim1, active compounds read low 0.997 | locus YER110C, active compounds read low 0.98 | locus YER111C, strain swi4, active compounds read low 0.989 | locus YER155C, strain BEM2 (second series), active compounds read low 0.973 | locus YER155C, strain BEM2, active compounds read low 1.02 | locus YER167W, strain BCK2, active compounds read low 1.03 | locus YFR010W, strain ubp6, active compounds read low 0.995 | locus YGL078C, strain dbp3, active compounds read low 0.992 | locus YGL086W, strain mad1, active compounds read low 1.01 | locus YGL167C, strain pmr1, active compounds read low 0.993 | locus YGL173C, strain kem1, active compounds read low 1 | locus YGL227W, strain vid30, active compounds read low 0.995 | locus YGL240W, strain doc1, active compounds read low 0.995 | locus YGL248W, strain PDE1, active compounds read low 1.02 | locus YGL253W, strain hxk2, active compounds read low 1 | locus YGR135W, strain pre9, active compounds read low 0.999 | locus YGR252W, strain gcn5, active compounds read low 1.01 | locus YHR013C, strain ard1, active compounds read low 1 | locus YHR027C, strain rpn1, active compounds read low 1 | locus YHR030C, strain SLT2, active compounds read low 1.01 and 0.992 | locus YHR079C, strain IRE1 (second series), active compounds read low 0.991 | locus YHR079C, strain IRE1, active compounds read low 0.989 | locus YHR094C, strain hxt1, active compounds read low 0.986 | locus YHR129C, strain ARP1, active compounds read low 1.03 | locus YHR142W, strain chs7, active compounds read low 1 | locus YHR200W, strain rpn10, active compounds read low 0.993 | locus YIL066C, strain RNR3, active compounds read low 1.04 | locus YIL073C, strain SPO22, active compounds read low 1.02 | locus YIL125W, strain kgd1, active compounds read low 0.993 | locus YIR030C, strain dcg1, active compounds read low 0.991 | locus YJL092W, strain hpr5, active compounds read low 0.999 | locus YJL095W, strain BCK1 (second series), active compounds read low 0.995 | locus YJL095W, strain BCK1, active compounds read low 1.01 and 1.02 | locus YJL115W, strain asf1, active compounds read low 0.994 | locus YJL129C, strain trk1, active compounds read low 1 | locus YJL134W, strain LCB3, active compounds read low 1 | locus YJL154C, strain vps35, active compounds read low 0.997 | locus YJL164C, strain tpk1, active compounds read low 0.996 | locus YJL166W, strain qcr8, active compounds read low 0.995 | locus YJL168C, strain set2, active compounds read low 0.986 | locus YJL187C, strain SWE1 (second series), active compounds read low 1.02 | locus YJL187C, strain SWE1, active compounds read low 0.996 | locus YJR043C, strain POL32, active compounds read low 1.04 | locus YJR066W, strain TOR1, active compounds read low 0.947 | locus YJR075W, strain HOC1, active compounds read low 1.02 | locus YKL009W, strain mrt4, active compounds read low 0.995 | locus YKL068W, active compounds read low 0.997 | locus YKL085W, strain MDH1 (second series), active compounds read low 1.01 | locus YKL085W, strain MDH1, active compounds read low 1.01 | locus YKL160W, strain elf1, active compounds read low 1 | locus YKL190W, strain CNB1, active compounds read low 0.987 | locus YKR001C, strain vps1, active compounds read low 0.987 | locus YKR026C, strain gcn3, active compounds read low 1 | locus YKR091W, strain srl3, active compounds read low 0.992 | locus YLL001W, strain dnm1, active compounds read low 0.994 | locus YLL026W, active compounds read low 1 | locus YLL041C, strain sdh2, active compounds read low 0.999 | locus YLR027C, strain aat2, active compounds read low 0.998 | locus YLR039C, strain RIC1, active compounds read low 1.06 | locus YLR058C, strain SHM2, active compounds read low 1.01 | locus YLR102C, strain apc9, active compounds read low 0.993 | locus YLR113W, strain HOG1, active compounds read low 1.02 | locus YLR221C, strain rsa3, active compounds read low 1.01 | locus YLR258W, strain gsy2, active compounds read low 0.995 | locus YLR262C, strain YPT6 (second series), active compounds read low 0.998 | locus YLR262C, strain YPT6, active compounds read low 1.09 | locus YLR268W, strain sec22, active compounds read low 0.984 | locus YLR320W, strain mms22, active compounds read low 0.999 | locus YLR330W, strain CHS5, active compounds read low 1 | locus YLR342W, strain FKS1 (second series), active compounds read low 1.03 | locus YLR342W, strain FKS1, active compounds read low 0.994 | locus YLR357W, strain rsc2, active compounds read low 0.99 | locus YLR370C, strain arc18, active compounds read low 1 | locus YLR371W, strain rom2, active compounds read low 0.983 | locus YLR384C, strain iki3, active compounds read low 0.999 | locus YLR418C, strain cdc73, active compounds read low 0.997 | locus YML016C, strain PPZ1, active compounds read low 1.01 | locus YML032C, strain rad52, active compounds read low 0.999 | locus YML120C, strain ndi1, active compounds read low 0.992 | locus YML124C, strain tub3, active compounds read low 1 | locus YMR058W, strain fet3, active compounds read low 1 | locus YMR078C, strain ctf18, active compounds read low 0.985 | locus YMR125W, strain sto1, active compounds read low 0.986 | locus YMR129W, active compounds read low 0.995 | locus YMR205C, strain PFK2, active compounds read low 0.983 | locus YMR223W, strain ubp8, active compounds read low 1.01 | locus YMR231W, strain pep5, active compounds read low 0.999 | locus YMR307W, strain GAS1, active compounds read low 1.09 | locus YNL067W, strain RPL9B, active compounds read low 1 | locus YNL071W, strain lat1, active compounds read low 1 | locus YNL128W, strain TEP1, active compounds read low 1.02 | locus YNL153C, strain GIM3, active compounds read low 1 | locus YNL183C, strain NPR1, active compounds read low 0.97 | locus YNL209W, strain ssb2, active compounds read low 1 | locus YNL233W, strain BNI4, active compounds read low 1.01 | locus YNL248C, strain rpa49, active compounds read low 0.995 | locus YNL250W, strain rad50, active compounds read low 1.01 | locus YNL271C, strain bni1, active compounds read low 0.988 | locus YNL298W, strain CLA4, active compounds read low 1.02 | locus YNL307C, strain MCK1, active compounds read low 0.988 | locus YNL322C, strain KRE1 (second series), active compounds read low 0.997 | locus YNR049C, strain mso1, active compounds read low 1 | locus YNR052C, strain pop2, active compounds read low 1 | locus YOL012C, strain htz1 0.948 | locus YOL147C, strain pex11, active compounds read low 0.986 | locus YOR001W, strain rrp6, active compounds read low 0.999 | locus YOR061W, strain CKA2, active compounds read low 1.01 | locus YOR069W, strain VPS5, active compounds read low 1.01 | locus YOR070C, strain gyp1, active compounds read low 0.998 | locus YOR080W, strain dia2, active compounds read low 0.996 | locus YOR083W, strain WHI5, active compounds read low 0.993 | locus YOR106W, strain vam3, active compounds read low 1 | locus YOR136W, strain idh2, active compounds read low 0.991 | locus YOR144C, strain elg1, active compounds read low 0.983 | locus YOR184W, strain ser1, active compounds read low 1 | locus YOR231W, strain MKK1, active compounds read low 1.01 | locus YOR265W, strain rbl2, active compounds read low 0.996 | locus YOR270C, strain vph1, active compounds read low 1.01 | locus YOR290C, strain snf2, active compounds read low 0.989 | locus YOR316C, strain cot1, active compounds read low 0.991 | locus YPL051W, strain arl3, active compounds read low 1 | locus YPL078C, strain atp4, active compounds read low 1.01 | locus YPL106C, strain sse1, active compounds read low 0.987 | locus YPL240C, strain hsp82, active compounds read low 0.99 | locus YPL256C, strain CLN2, active compounds read low 1.03 | locus YPR119W, strain clb2, active compounds read low 0.987 | locus YPR141C, strain kar3, active compounds read low 0.994 | locus YPR163C, strain tif3, active compounds read low 0.986 | locus YPR167C, strain met16, active compounds read low 0.996 | strain wtn01, active compounds read low 0.984
